# Results filed as inconclusive are left out. Values without a mark were called inactive. The call rests on the fitted dose curve; in most records, active means well fitted inhibition curve with a large enough effect; inconclusive means small, poorly fitted or top-dose-only effect; inactive means flat fitted curve, though single readings scatter.
# Assay: qHTS to identify inhibitors of the type 1 interferon - major histocompatibility complex class I in skeletal muscle: primary screen against the NCATS Pharmaceutical Collection (AID 1347407)
# Conditions: human skeletal muscle cells, IFN-b-induced MHC-I HiBiT luminescence, 24 h; series mostly up to 45.9 µM; activity change, negative = inhibition: at the top concentration
# In short: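 Luminescence from HiBiT-tagged endogenous HLA-B*08:01 served as the read-out of IFN-beta-induced MHC class I in CRISPR-engineered C25cl48 myoblasts. Cells received 4 ng/ml IFN-beta plus compound (high final 46 uM, […]) for 24 h.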
# On the % scale 0 is the no-effect control and ±100 the full control effect.
row,SMILES,"activity change, negative = inhibition"
1,FC(F)(F)C(F)(F)C(F)(F)C(F)(F)C(F)(F)C(F)(F)C(F)(F)C(F)(F)Br,-10.5%
2,CCCCc1cc2ccccc2c(OCCN(C)C)n1,-5.78%
3,Cc1ccc(S(=O)(=O)NC(=O)NC2CCCC2)cc1,9.79%
4,COc1ccc(C(=O)c2ccccc2O)c(O)c1,-20%
5,CCOC(=O)C(C#N)=C(c1ccccc1)c1ccccc1,-5.21%
6,Nc1nc(-c2ccccc2)c(Br)c(=O)[nH]1,-9.05%
7,O=[N+]([O-])c1cccc(S(=O)(=O)NCCNS(=O)(=O)c2cccc([N+](=O)[O-])c2)c1,-8.23%
8,CN(C)CCOC(=O)C(c1ccccc1)C1(O)CCCC1 (stereo unspecified),-2.19%
9,CCCCCCCCOc1ccc(C(=O)c2ccccc2)c(O)c1,-9.96%
10,COc1cc(N)c(Cl)cc1C(=O)NC1CCN(Cc2ccccc2)CC1,-3.26%
11,Nc1ccc(S(=O)(=O)NCc2ccccc2)cc1,5.85%
12,CCc1cc(Cl)c(OC)c(C(=O)NC[C@@H]2CCCN2CC)c1O,-14.6%
13,OCc1ccccn1,-3.19%
14,Cc1cccc(C)c1NC(=O)c1ccccc1C(=O)O,22.6%
15,COc1cc(O)c(C(=O)c2ccccc2)cc1S(=O)(=O)O,0.218%
16,CCc1nn(CCCN2CCN(c3cccc(Cl)c3)CC2)c(=O)n1CCOc1ccccc1,-10.4%
17,OC1C(O)C(O)C(O)C(O)C1O (stereo unspecified),0.062%
18,CC(=O)Nc1ccc(OCC(O)CNC(C)C)cc1 (stereo unspecified),0.665%
19,O=C(NCCc1c[nH]c2ccccc12)c1cccnc1,-1.75%
20,Cc1cccc(C)c1NC(=O)CN1CCCCCC1,0.0781%
21,CN1CCc2cccc3c2[C@H]1Cc1ccc(O)c(O)c1-3,-7.87%
